Test results published in PubChem BioAssay AID1159580 (chemical genetic matrix, 2015).
The whole screen tested about 5,500 compounds, of which about 2,000 (36%) were called active. Inconclusive results (about 18%) are left out. No stated cut-off is given here; in the data, active means normalized growth mostly below about 0.91 (no sharp cut-off); inconclusive means no clear call, values can overlap the other calls; inactive means mostly above about 0.92. The list shows a part of the results.

Experiment: chemical genetic growth profiling, strain panel (AID 1159580);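 further: tested at 20 µM; growth read once vehicle control cultures reached saturation at 30 °C; 1 = growth at the plate median or of vehicle wells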
Settings: growth OD

Measured: normalized growth

CC(=O)Nc1ccccc1
inactive: S. cerevisiae deletion strains, locus YJR066W, strain TOR1, stronger effect = lower value 0.911 | S. cerevisiae deletion strains, locus YJR075W, strain HOC1, stronger effect = lower value 0.99 | S. cerevisiae deletion strains, locus YKL009W, strain mrt4, stronger effect = lower value 0.97 | S. cerevisiae deletion strains, locus YKL068W, stronger effect = lower value 0.99 | S. cerevisiae deletion strains, locus YKL085W, strain MDH1 (second series), stronger effect = lower value 0.977 | S. cerevisiae deletion strains, locus YKL085W, strain MDH1, stronger effect = lower value 0.977 | S. cerevisiae deletion strains, locus YKL160W, strain elf1, stronger effect = lower value 0.985 | S. cerevisiae deletion strains, locus YKL190W, strain CNB1, stronger effect = lower value 0.973 | S. cerevisiae deletion strains, locus YKR001C, strain vps1, stronger effect = lower value 0.98 | S. cerevisiae deletion strains, locus YKR026C, strain gcn3, stronger effect = lower value 0.927 | S. cerevisiae deletion strains, locus YKR091W, strain srl3, stronger effect = lower value 0.95 | S. cerevisiae deletion strains, locus YLL001W, strain dnm1, stronger effect = lower value 0.979 | S. cerevisiae deletion strains, locus YLL026W, stronger effect = lower value 0.972 | S. cerevisiae deletion strains, locus YLL041C, strain sdh2, stronger effect = lower value 0.985 | S. cerevisiae deletion strains, locus YLR027C, strain aat2, stronger effect = lower value 0.961 | S. cerevisiae deletion strains, locus YLR039C, strain RIC1, stronger effect = lower value 0.966 | S. cerevisiae deletion strains, locus YLR058C, strain SHM2, stronger effect = lower value 0.972 | S. cerevisiae deletion strains, locus YLR102C, strain apc9, stronger effect = lower value 0.983 | S. cerevisiae deletion strains, locus YLR113W, strain HOG1, stronger effect = lower value 0.959 | S. cerevisiae deletion strains, locus YLR221C, strain rsa3, stronger effect = lower value 0.967 | S. cerevisiae deletion strains, locus YLR258W, strain gsy2, stronger effect = lower value 0.98 | S. cerevisiae deletion strains, locus YLR262C, strain YPT6 (second series), stronger effect = lower value 0.976 | S. cerevisiae deletion strains, locus YLR262C, strain YPT6, stronger effect = lower value 0.941 | S. cerevisiae deletion strains, locus YLR268W, strain sec22, stronger effect = lower value 0.99 | S. cerevisiae deletion strains, locus YLR320W, strain mms22, stronger effect = lower value 0.964 | S. cerevisiae deletion strains, locus YLR330W, strain CHS5, stronger effect = lower value 0.996 | S. cerevisiae deletion strains, locus YLR342W, strain FKS1 (second series), stronger effect = lower value 1.07 | S. cerevisiae deletion strains, locus YLR342W, strain FKS1, stronger effect = lower value 0.954 | S. cerevisiae deletion strains, locus YLR357W, strain rsc2, stronger effect = lower value 0.967 | S. cerevisiae deletion strains, locus YLR370C, strain arc18, stronger effect = lower value 0.97 | S. cerevisiae deletion strains, locus YLR371W, strain rom2, stronger effect = lower value 0.999 | S. cerevisiae deletion strains, locus YLR384C, strain iki3, stronger effect = lower value 0.986 | S. cerevisiae deletion strains, locus YLR418C, strain cdc73, stronger effect = lower value 1 | S. cerevisiae deletion strains, locus YML016C, strain PPZ1, stronger effect = lower value 0.993 | S. cerevisiae deletion strains, locus YML032C, strain rad52, stronger effect = lower value 0.992 | S. cerevisiae deletion strains, locus YML120C, strain ndi1, stronger effect = lower value 0.967 | S. cerevisiae deletion strains, locus YML124C, strain tub3, stronger effect = lower value 0.982 | S. cerevisiae deletion strains, locus YMR058W, strain fet3, stronger effect = lower value 0.976 | S. cerevisiae deletion strains, locus YMR078C, strain ctf18, stronger effect = lower value 0.982 | S. cerevisiae deletion strains, locus YMR125W, strain sto1, stronger effect = lower value 0.944 | S. cerevisiae deletion strains, locus YMR129W, stronger effect = lower value 0.984 | S. cerevisiae deletion strains, locus YMR205C, strain PFK2, stronger effect = lower value 0.969 | S. cerevisiae deletion strains, locus YMR223W, strain ubp8, stronger effect = lower value 0.985 | S. cerevisiae deletion strains, locus YMR231W, strain pep5, stronger effect = lower value 0.986 | S. cerevisiae deletion strains, locus YMR263W, strain SAP30, stronger effect = lower value 0.981 | S. cerevisiae deletion strains, locus YMR307W, strain GAS1, stronger effect = lower value 1.07 | S. cerevisiae deletion strains, locus YNL067W, strain RPL9B, stronger effect = lower value 0.964 | S. cerevisiae deletion strains, locus YNL071W, strain lat1, stronger effect = lower value 0.976 | S. cerevisiae deletion strains, locus YNL183C, strain NPR1, stronger effect = lower value 0.915 | S. cerevisiae deletion strains, locus YNL209W, strain ssb2, stronger effect = lower value 0.975 | S. cerevisiae deletion strains, locus YNL233W, strain BNI4, stronger effect = lower value 0.978 | S. cerevisiae deletion strains, locus YNL248C, strain rpa49, stronger effect = lower value 0.969 | S. cerevisiae deletion strains, locus YNL250W, strain rad50, stronger effect = lower value 0.97 | S. cerevisiae deletion strains, locus YNL271C, strain bni1, stronger effect = lower value 0.995 | S. cerevisiae deletion strains, locus YNL298W, strain CLA4, stronger effect = lower value 0.986 | S. cerevisiae deletion strains, locus YNL307C, strain MCK1, stronger effect = lower value 0.987 | S. cerevisiae deletion strains, locus YNL322C, strain KRE1 (second series), stronger effect = lower value 0.942 | S. cerevisiae deletion strains, locus YNR049C, strain mso1, stronger effect = lower value 0.952 | S. cerevisiae deletion strains, locus YNR052C, strain pop2, stronger effect = lower value 0.996 | S. cerevisiae deletion strains, locus YOL006C, strain TOP1, stronger effect = lower value 0.928 | S. cerevisiae deletion strains, locus YOL012C, strain htz1 0.771 | S. cerevisiae deletion strains, locus YOL147C, strain pex11, stronger effect = lower value 0.982 | S. cerevisiae deletion strains, locus YOR001W, strain rrp6, stronger effect = lower value 0.979 | S. cerevisiae deletion strains, locus YOR061W, strain CKA2, stronger effect = lower value 0.959 | S. cerevisiae deletion strains, locus YOR069W, strain VPS5, stronger effect = lower value 0.994 | S. cerevisiae deletion strains, locus YOR070C, strain gyp1, stronger effect = lower value 0.972 | S. cerevisiae deletion strains, locus YOR080W, strain dia2, stronger effect = lower value 0.961 | S. cerevisiae deletion strains, locus YOR083W, strain WHI5, stronger effect = lower value 0.965 | S. cerevisiae deletion strains, locus YOR106W, strain vam3, stronger effect = lower value 0.956 | S. cerevisiae deletion strains, locus YOR136W, strain idh2, stronger effect = lower value 0.988 | S. cerevisiae deletion strains, locus YOR144C, strain elg1, stronger effect = lower value 0.987 | S. cerevisiae deletion strains, locus YOR184W, strain ser1, stronger effect = lower value 0.981 | S. cerevisiae deletion strains, locus YOR231W, strain MKK1, stronger effect = lower value 0.968 | S. cerevisiae deletion strains, locus YOR265W, strain rbl2, stronger effect = lower value 0.973 | S. cerevisiae deletion strains, locus YOR270C, strain vph1, stronger effect = lower value 0.927 | S. cerevisiae deletion strains, locus YOR290C, strain snf2, stronger effect = lower value 0.971 | S. cerevisiae deletion strains, locus YOR316C, strain cot1, stronger effect = lower value 0.978 | S. cerevisiae deletion strains, locus YPL051W, strain arl3, stronger effect = lower value 0.982 | S. cerevisiae deletion strains, locus YPL055C, strain LGE1, stronger effect = lower value 0.906 | S. cerevisiae deletion strains, locus YPL078C, strain atp4, stronger effect = lower value 0.971 | S. cerevisiae deletion strains, locus YPL106C, strain sse1, stronger effect = lower value 0.961 | S. cerevisiae deletion strains, locus YPL240C, strain hsp82, stronger effect = lower value 0.994 | S. cerevisiae deletion strains, locus YPL256C, strain CLN2, stronger effect = lower value 0.953 | S. cerevisiae deletion strains, locus YPR119W, strain clb2, stronger effect = lower value 0.986 | S. cerevisiae deletion strains, locus YPR141C, strain kar3, stronger effect = lower value 0.989 | S. cerevisiae deletion strains, locus YPR163C, strain tif3, stronger effect = lower value 0.996 | S. cerevisiae deletion strains, locus YPR167C, strain met16, stronger effect = lower value 0.994 | S. cerevisiae deletion strains, strain wtn01, stronger effect = lower value 1 | S. cerevisiae strains, strain wild type, stronger effect = lower value 0.982
